PGK inhibitor = inhibitors of T. brucei phosphoglycerate kinase. Potency, µM (titrated, usually from 57.5 µM), most hits filed as inhibitors. AID 602233. P07378. hit rate 0.043% among 380,000. PGK/GAPDH coupled, Kinase-Glo luminescence, 60 min; also: nearly all actives have a fitted effect of over 60% in size
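Recombinant glycosomal PGK reaction used 1,3-bisphosphoglycerate generated in-well by GAPDH (100nM final) in 100mM TEA pH 7.6, 5mM MgCl2, 0.01% Tween-20. After 60 minutes at room temperature, ATP was read by Kinase-Glo Plus luminescence end-point.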
GLS inhibitor = blocks human kidney-isoform glutaminase activity; GLS enzymatic activity, qHTS titration; Potency, µM (series often up to 45.5 µM), most hits filed as inhibitors; hit rate 0.21% among 410,000
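Glutamate formation by hKGA was monitored fluorometrically using coupled glutamate oxidase, HRP and Amplex Red. Substrate was added as 1 mM L-glutamine solution; incubation was 30 min at RT after an initial read.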
VDR inhibitor = inhibitors of human vitamin D receptor; Potency, µM, actives largely listed as inhibitors; P11473; hit rate 0.93% among 400,000; VDR-SRC2-3 peptide fluorescence polarization, 2 h
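The screen uses fluorescence polarization to detect compounds that interfere with recruitment of the SRC2-3 coactivator peptide to VDR; plates are read after 2 h at room temperature.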
Tb PFK block = blocks T. brucei phosphofructokinase; O15648; T. brucei PFK, ADP-Glo luminescence; Potency, µM (titrated, usually from 57.5 µM), actives largely listed as inhibitors; hit rate 0.17% among 330,000; also: nearly all actives have a fitted effect of over 60% in size
Target sequence (O15648 whole entry, looked up): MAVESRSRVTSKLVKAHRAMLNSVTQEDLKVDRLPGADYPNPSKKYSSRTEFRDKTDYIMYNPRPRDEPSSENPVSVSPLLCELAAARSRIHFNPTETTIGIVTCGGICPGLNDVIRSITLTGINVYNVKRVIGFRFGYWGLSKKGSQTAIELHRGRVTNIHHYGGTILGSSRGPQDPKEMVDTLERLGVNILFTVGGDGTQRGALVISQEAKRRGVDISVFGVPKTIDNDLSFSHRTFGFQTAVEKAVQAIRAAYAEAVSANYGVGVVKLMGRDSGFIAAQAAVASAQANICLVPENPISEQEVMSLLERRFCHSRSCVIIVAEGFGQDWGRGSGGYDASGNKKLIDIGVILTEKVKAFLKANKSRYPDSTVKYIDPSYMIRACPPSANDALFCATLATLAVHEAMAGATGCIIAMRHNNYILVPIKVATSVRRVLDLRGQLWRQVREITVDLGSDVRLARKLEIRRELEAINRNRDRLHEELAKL
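Luminescent ADP detection (ADP-Glo, two-step: ATP depletion then ADP-to-ATP conversion for luciferase) reported PFK activity after 45 min room-temperature reaction of 1.25 nM enzyme with 0.5 mM F6P and 0.1 mM ATP at pH 8.0.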
Pin1 inhibitor = human Pin1 inhibition. Q13526. Pin1 FP peptide displacement, HiFluor488, 10 min. Potency, µM (highest dose often 115 µM), usual class: inhibitors. hit rate 0.009% among 390,000. AID 504891; active = well fitted inhibition curve with a large enough effect in the polarisation, with a control signal flat, not every such curve was filed as active; inconclusive = small, poorly fitted or top-dose-only effect, or effect the other way, or a change in a side signal; inactive = no such curve, though single readings can be large or run the other way; the % refers to the polarisation
Target sequence (Q13526 whole entry, looked up): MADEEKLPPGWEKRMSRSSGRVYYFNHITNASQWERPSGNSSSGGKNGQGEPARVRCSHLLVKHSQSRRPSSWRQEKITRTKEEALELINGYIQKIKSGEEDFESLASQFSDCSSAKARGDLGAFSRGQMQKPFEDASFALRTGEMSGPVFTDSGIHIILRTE
USP1-UAF1 confirm = USP1-UAF1 deubiquitinase inhibition validated; AID 540327; hit rate 50% among 50; shares compounds with VDR inhibitor; Potency, µM (series often up to 114 µM), actives largely listed as inhibitors; Ub-Rhodamine cleavage, fluorescence kinetic read
VDR inh confirm = inhibits human vitamin D receptor, primary hit validation. hit rate 89% among 840. shares compounds with VDR inhibitor. Potency, µM, usual class: inhibitors. VDR-coactivator inhibition assay, qHTS confirmation. AID 602199
VDR FP = VDR (human) coactivator binding inhibition, fluorescein polarization | shares compounds with VDR inhibitor | Potency, µM (highest dose often 57.1 µM), most hits filed as inhibitors | VDR-coactivator binding, fluorescein fluorescence polarization | hit rate 48% among 840
VDR bla = VDR (human) inhibition, cell-based beta-lactamase validation | shares compounds with VDR inhibitor | VDR beta-lactamase reporter cells, FRET ratio; cells co-treated with VDR agonist LG190178 | Potency, µM (top dose mostly 46.1 µM), usual class: inhibitors | hit rate 23% among 840 | AID 602202
VDR cytotox = cytotoxic in counter-screen for VDR inhibitors; hit rate 18% among 840; cytotoxicity counter-screen, cell viability, qHTS; shares compounds with VDR inhibitor; Potency, µM (top dose mostly 48.3 µM), most hits filed as cytotoxic; also: nearly all actives have a fitted effect of over 75% in size
Numbers stand for hits; – = inactive; ? = inconclusive; · = no result given; ! = not confirmed by another sample. Hits are enriched below; roughly 1.1% of the tested compounds scored in any of these assays. Unless noted, calls follow the shape of the dose curve; as a rule, active = well fitted curve in the direction sought with a large enough effect; inconclusive = small, poorly fitted or top-dose-only effect, or another doubt; inactive = no such curve, though single readings can be large; an effect the other way counts as inactive or inconclusive.

SMILES	PGK inhibitor	GLS inhibitor	VDR inhibitor	Tb PFK block	Pin1 inhibitor	VDR inh confirm	VDR FP	VDR bla	VDR cytotox	others
CS(=O)(=O)c1ccc(S(=O)CC(=O)OCc2ccccc2)c([N+](=O)[O-])c1 (stereo unspecified)	–	–	17.8µM	–	–	9.47	12.6µM	?	20.6µM
O=C(CSc1nc2ccccc2nc1Cc1ccc(Cl)cc1)N1CCCc2ccccc21	–	–	–	·	–	·	·	·	·
COC(CNC(=O)c1ccc2c3c(onc13)-c1ccccc1C2=O)OC	–	–	40µM	–	?	3.8	?	?	?
O=[N+]([O-])c1cccnc1NCCc1ccccc1	–	–	–	–	–	·	·	·	·
CC(C)c1nnc(NC(=O)c2nc(S(=O)(=O)Cc3ccccc3)ncc2Cl)s1	–	–	15.8µM	–	–	9.47	7.94µM	6.51µM	14.6µM
[O-]/[N+](=C\c1ccccc1)c1ccc(Br)cc1	–	–	25.1µM	–	–	3.77	?	–	–
CC(NC(=O)c1cc(S(=O)(=O)N2CCOCC2)ccc1N1CCCC1)c1ccc(Cl)c(Cl)c1 (stereo unspecified)	–	–	–	–	–	·	·	·	·
CN1c2ccccc2C(C)(C)C12C=Nc1c(ccc3ccccc13)O2 (stereo unspecified)	–	–	–	?	–	·	·	·	·
O=C(NCc1cccnc1)/C(=C\c1ccc(-c2cccc(Cl)c2)o1)S(=O)(=O)c1ccccc1	–	–	45µM	–	–	24	?	6.5µM	18µM
COc1ccccc1CNC(=O)C1CCC(CNS(=O)(=O)c2ccccc2)CC1 (stereo unspecified)	–	?	–	–	–	·	·	·	·
CC(C)c1ccc(NC(=O)CSC2=Nc3ccccc3C3=NC(CCC(=O)NCc4ccc(F)cc4)C(=O)N23)cc1 (stereo unspecified)	–	–	–	·	–	·	·	·	·
CC1(C)CCC2=C(O1)c1ccccc1C(=O)C2=O	·	·	8.9µM	·	·	14	11µM	?	24µM!	USP1-UAF1 confirm=8.3µM
Cc1ccccc1N=Nc1ccc(O)c2ncccc12	–	–	–	–	–	·	·	·	·
Cc1oc2ccc(O)c(CN3CCCC(C)C3)c2c1C(=O)Nc1ccccc1 (stereo unspecified)	–	–	–	·	–	·	·	·	·
Cc1oc2c(c1C(=O)c1ccccc1)C(=O)C(=O)c1ccccc1-2	–	–	?	–	?	2.5	3.2µM	21µM	3.4µM
Oc1ccc(OCc2ccccc2)cc1	·	–	–	·	·	·	·	·	·
CCCc1c(OCCCOc2ccc(OCC(=O)O)cc2)ccc(C(C)=O)c1O	–	–	50µM	–	?	·	·	·	·	USP1-UAF1 confirm=?
CC(C)OCCCn1c(=O)c2ccccc2n2c(CCC(=O)N3CCN(c4ccccn4)CC3)nnc12	–	–	–	–	–	·	·	·	·
CN1CCN(C(CNC(=O)C(=O)NC2CCCC2)c2ccc(F)cc2)CC1 (stereo unspecified)	–	–	–	–	–	·	·	·	·
O=C(Nc1ccc([N+](=O)[O-])cc1)OC1CCS(=O)(=O)C1 (stereo unspecified)	·	–	·	·	·	·	·	·	·
O=C(Cn1c(=O)n(-c2ccccc2Cl)c(=O)c2sc3ccccc3c21)NC1CCCC1	–	–	–	·	–	·	·	·	·
CC1CCc2c(sc(NC(=O)CCC(=O)O)c2C(=O)NC2CC2)C1 (stereo unspecified)	–	–	56.2µM	?	–	26.7	28.2µM	–	–
CCCCCCCCN1C(=O)[C@H](CC(=O)NCc2ccccc2)C[C@@]2(C(=O)OC)CCCCC=C12	·	–	·	·	·	·	·	·	·
CC(C)(C)c1nnc(NS(=O)(=O)c2ccc([N+](=O)[O-])cc2)s1	–	–	?	–	–	22.4	25.1µM	–	–
CCc1nc2ccc(C(=O)NCCCN3CCCC3=O)cn2c1N(C)C(=O)Nc1ccccc1OC	·	–	·	·	·	·	·	·	·
SMILES	PGK inhibitor	GLS inhibitor	VDR inhibitor	Tb PFK block	Pin1 inhibitor	VDR inh confirm	VDR FP	VDR bla	VDR cytotox	others
FC(F)(F)c1cccc(Sc2nc(-c3ccccc3)nnc2C(F)(F)F)c1	–	–	31.6µM	–	–	15	?	?	?
S=C(NNc1ccnc2cc(Cl)ccc12)Nc1ccccc1Cl	–	–	?	–	–	13	10µM	?	?
O=C(/C=C/c1ccc([N+](=O)[O-])cc1)c1cccnc1	–	–	56µM	–	–	24	8.9µM	–	?
N#Cc1ccc2c(c1)nnn2-c1ccccc1	–	–	–	·	–	·	·	·	·
Clc1ccccc1-c1nn2c(COc3ccccc3)nnc2s1	–	–	–	–	–	·	·	·	·
Cc1cc(C)c(S(=O)(=O)Nc2cc(SCC(=O)O)c(O)c3ccccc23)cc1C	–	–	22.4µM	–	?	5.32	11.2µM	–	?
C=CC(C)(C)c1[nH]c2ccccc2c1C1=C(O)C(=O)C(c2c[nH]c3c(CC=C(C)C)cccc23)=C(O)C1=O	·	·	18µM	·	·	·	·	·	·	USP1-UAF1 confirm=?
Cc1ccc(CCNC(=O)c2ccc(CS(=O)(=O)c3ccc(Br)cc3)o2)cc1	–	–	–	·	–	·	·	·	·
c1ccc(C2=Nn3c(Cn4nnc5ccccc54)nnc3SC2)cc1	–	–	–	–	–	·	·	·	·
O=C1C(=O)c2c(C(=O)c3ccccc3)coc2-c2ccccc21	–	–	3.2µM	–	–	4.2	?	?	18µM
O=C1NN(c2ccc(F)c(Cl)c2)C(=O)/C1=C\c1cccc(OC(=O)c2cccs2)c1	–	–	22.4µM	–	·	10.6	?	–	–
Clc1ccccc1-c1cncnc1NCCN1CCOCC1	·	·	–	·	·	·	·	·	·
COc1ccc(/C=C(/NC(=O)/C=C/c2ccccc2)C(=O)O)cc1	–	–	–	–	–	·	·	·	·
CSCCNC(=O)c1ccc2nc(C3CCCCC3)oc2c1	–	–	–	–	–	·	·	·	·
Cn1c(=O)c2c(-c3ccccc3Br)n(C(C)(C)C)cc2n(C)c1=O	–	–	–	·	–	·	·	·	·
Cc1sc(NC(=O)COc2ccccc2)c(C#N)c1C	–	–	50µM	–	–	24	?	–	–
O=C1OC(NC(=O)c2ccccc2)C(n2cc(CO)nn2)=C1Cl (stereo unspecified)	–	–	39.8µM	–	·	?	?	–	–
O=C(CNC(=O)c1cccc(F)c1)NC1CC1	–	–	–	–	–	·	·	·	·
O=C(Nc1ccc2[nH]c(=S)sc2c1)c1ccccc1	–	?	?	–	–	·	·	·	·
COc1ccc(S(=O)(=O)Nc2cc(SCC(=O)O)c(O)c3ccccc23)cc1	–	?	?	?	?	15.8	14.1µM	?	?
O=[N+]([O-])c1ccccc1N/N=C/c1cccc(O)c1O	–	–	–	–	–	·	·	·	·

Bioassay records (PubChem BioAssay)
